The term AC50 denotes the midpoint of the concentration-response curve, whichever way the signal moves.

Values joined by “and” are separate entries in the source; they are usually repeats but may differ in a detail not shown here. Equal values may be shown once. Records with an inconclusive call do not appear. Active and inactive are the calls of the source. Rule for the calls, unless noted: active = hit-call score of the fitted dose curve at least 0.9, where 1 is the maximum; inactive = score below 0.9.

The nature of the first experiment: CCTE_Shafer_MEA_dev_per_burst_spike_percent: CCTE's Neural Network Formation Assay for Percent of Spikes in a Burst, Shafer Lab (AID 2284032).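 For AC50: fitted as a decrease in burst spike percentage below DMSO baseline.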 The procedure, abridged: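 Rat primary cortical neurons on 16-electrode MEA wells, dosed from plating day 0 for 12 days with renewal on DIV 5 and 9; spikes-in-bursts percentage averaged over bursting electrodes, collapsed as AUC across days 5, 7, 9, 12; loss direction versus DMSO.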
As to `Brc1cc(Br)c(Oc2cc(Br)c(Br)cc2Br)cc1Br`, the outcome was inactive.

`CC(C)O`: the concentration at half-maximal activity (AC50) was 10.2 µM (active).

For `F`, the molecule was called inactive.

`CC(=O)N[C@@H](CC(=O)O)C(=O)O`: the result was inactive.

Turning to `CCCCCC=C(C)C(CC)CCO` (stereo not given), the outcome was inactive.

`BrC1CC(Br)CC(Br)CC(Br)CC(Br)CC(Br)C1` (stereo not given): the AC50 was 4.4 µM (active).

As for `C[C@@H]1CC[C@@H](C(C)(C)O)[C@H](O)C1`, the result was inactive.

Consider `CC(C)c1nn(C(=O)NC(C)(C)C)c(=O)n1N`, for which the molecule was called inactive.

For `[O]=[V]([OH])([OH])[OH]`, the concentration at half-maximal activity (AC50) was 15 µM (active).

For the molecule `CCc1ccccc1`, the call was inactive.

For `CN(C)CCCn1cc(C2=C(c3c[nH]c4ccccc34)C(=O)NC2=O)c2ccccc21`, the AC50 was 4.52 µM (active) and 2.95 µM (active) and 5 µM (active).

`CCCCCC(C)(CC)C(=O)NC` (stereo not given): the AC50 is 74.5 µM (active).

With `Cc1[nH]n(C)c(=O)c1C(=O)c1ccc(C(F)(F)F)cc1S(C)(=O)=O`, the result was inactive.

As to `CC(CNC(=S)[S-])NC(=S)[S-].[Zn+2]` (stereo not given), the half-maximal activity concentration (AC50) was 17.4 µM (active).

Take `C[C@@H]1CCO[C@H]2Cn3cc(C(=O)NCc4ccc(F)cc4F)c(=O)c(O)c3C(=O)N12`: the half-maximal activity concentration (AC50) was 1.64 µM (active).

A short description of another experiment: CCTE_Shafer_MEA_dev_active_electrodes_number: CCTE's Neural Network Formation Assay for Number of Active Electrodes, Shafer Lab (AID 2284040; active = hit-call score of the fitted dose curve at least 0.9, where 1 is the maximum;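 for AC50: potency for loss of active electrodes versus DMSO so lower counts are hits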). The procedure, abridged:
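Primary rat cortical neurons on 16-electrode MEA wells, exposed from day 0 through day 12 with compound renewed at DIV 5 and 9 feeds. Active electrodes (mean firing ≥5 spikes/min) counted at DIV 5, 7, 9, 12; trapezoidal AUC across days, loss-of-signal versus DMSO.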
Take `Brc1cc(Br)c(Oc2cc(Br)c(Br)cc2Br)cc1Br`: the call was inactive.

As for `CC(C)O`, the AC50 was 7.59 µM (active).

Take `CCCCCC=C(C)C(CC)CCO` (stereo not given): the call was inactive.

Consider `BrC1CC(Br)CC(Br)CC(Br)CC(Br)CC(Br)C1` (stereo not given), for which the concentration at half-maximal activity (AC50) was 6.75 µM (active).

Take `C[C@@H]1CC[C@@H](C(C)(C)O)[C@H](O)C1`: the call was inactive.

Take `CC(C)c1nn(C(=O)NC(C)(C)C)c(=O)n1N`: the molecule was called inactive.

Regarding `[O]=[V]([OH])([OH])[OH]`, the concentration at half-maximal activity (AC50) is 15 µM (active).

Regarding `CCc1ccccc1`, the call was inactive.

For `CN(C)CCCn1cc(C2=C(c3c[nH]c4ccccc34)C(=O)NC2=O)c2ccccc21`, the AC50 is 4.2 µM (active) [middle of 4 runs].

Turning to `CCCCCC(C)(CC)C(=O)NC` (stereo not given), the AC50 was 50 µM (active).

Consider `Cc1[nH]n(C)c(=O)c1C(=O)c1ccc(C(F)(F)F)cc1S(C)(=O)=O`, for which the molecule was called inactive.

As for `CC(CNC(=S)[S-])NC(=S)[S-].[Zn+2]` (stereo not given), the AC50 was 16.8 µM (active).

Take `C[C@@H]1CCO[C@H]2Cn3cc(C(=O)NCc4ccc(F)cc4F)c(=O)c(O)c3C(=O)N12`: the half-maximal activity concentration (AC50) is 1.46 µM (active).

The nature of the next experiment: CCTE_Shafer_MEA_dev_burst_rate: CCTE's Neural Network Formation Assay for Burst Rate, Shafer Lab (AID 2284042).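 For AC50: potency for loss of burst rate below DMSO control.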 In outline: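 Primary rat cortical neurons on PEI-coated 48-well MEA plates (laminin added with cells at plating) (16 electrodes/well), exposed from plating to day 12, dosing renewed at DIV 5 and 9. Burst rate averaged over active electrodes, recorded DIV 5, 7, 9, 12, summarized as AUC; loss versus DMSO.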
`Brc1cc(Br)c(Oc2cc(Br)c(Br)cc2Br)cc1Br`: the result was inactive.

On to `CC(C)O`, for which the outcome was inactive.

For the molecule `F`, the call was inactive.

Take `CC(=O)N[C@@H](CC(=O)O)C(=O)O`: the molecule was called inactive.

`CCCCCC=C(C)C(CC)CCO` (stereo not given): the molecule was classed as inactive.

Turning to `BrC1CC(Br)CC(Br)CC(Br)CC(Br)CC(Br)C1` (stereo not given), the AC50 is 4.73 µM (active).

`C[C@@H]1CC[C@@H](C(C)(C)O)[C@H](O)C1`: the outcome was inactive.

Regarding `CC(C)c1nn(C(=O)NC(C)(C)C)c(=O)n1N`, the molecule was called inactive.

Take `[O]=[V]([OH])([OH])[OH]`: the molecule was called inactive.

`CCc1ccccc1`: the outcome was inactive.

As to `CN(C)CCCn1cc(C2=C(c3c[nH]c4ccccc34)C(=O)NC2=O)c2ccccc21`, the AC50 is 1.61 µM (active) [middle of 4 runs].

Take `CCCCCC(C)(CC)C(=O)NC` (stereo not given): the call was inactive.

With `Cc1[nH]n(C)c(=O)c1C(=O)c1ccc(C(F)(F)F)cc1S(C)(=O)=O`, the call was inactive.

In the case of `CC(CNC(=S)[S-])NC(=S)[S-].[Zn+2]` (stereo not given), the AC50 was 9.92 µM (active).

Regarding `C[C@@H]1CCO[C@H]2Cn3cc(C(=O)NCc4ccc(F)cc4F)c(=O)c(O)c3C(=O)N12`, the concentration at half-maximal activity (AC50) was 1.67 µM (active).

A further experiment is described as follows: CCTE_Shafer_MEA_dev_bursting_electrodes_number: CCTE's Neural Network Formation Assay for Number of Bursting Electrodes, Shafer Lab (AID 2284043; active = hit-call score of the fitted dose curve at least 0.9, where 1 is the maximum;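 for AC50: potency is for loss of bursting electrodes relative to DMSO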). In outline: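 Primary rat cortical neurons were cultured on PEI-coated 48-well MEA plates (16 electrodes/well) and exposed from plating through day 12, with compound renewed at feeds on DIV 5 and 9. Electrodes bursting ≥1 per 2 min were counted on DIV 5, 7, 9, 12; trapezoidal AUC taken.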
Consider `Brc1cc(Br)c(Oc2cc(Br)c(Br)cc2Br)cc1Br`, for which the outcome was inactive.

Turning to `CC(C)O`, the AC50 was 11.8 µM (active).

In the case of `CC(=O)N[C@@H](CC(=O)O)C(=O)O`, the molecule was classed as inactive.

`CCCCCC=C(C)C(CC)CCO` (stereo not given): the molecule was classed as inactive.

As to `BrC1CC(Br)CC(Br)CC(Br)CC(Br)CC(Br)C1` (stereo not given), the AC50 was 5.42 µM (active).

For the molecule `C[C@@H]1CC[C@@H](C(C)(C)O)[C@H](O)C1`, the molecule was classed as inactive.

Turning to `CC(C)c1nn(C(=O)NC(C)(C)C)c(=O)n1N`, the call was inactive.

Consider `[O]=[V]([OH])([OH])[OH]`, for which the AC50 is 9.39 µM (active).

As to `CCc1ccccc1`, the outcome was inactive.

Take `CCCCCC(C)(CC)C(=O)NC` (stereo not given): the AC50 is 50 µM (active).

Regarding `Cc1[nH]n(C)c(=O)c1C(=O)c1ccc(C(F)(F)F)cc1S(C)(=O)=O`, the call was inactive.

Consider `CC(CNC(=S)[S-])NC(=S)[S-].[Zn+2]` (stereo not given), for which the AC50 was 15 µM (active).

For `C[C@@H]1CCO[C@H]2Cn3cc(C(=O)NCc4ccc(F)cc4F)c(=O)c(O)c3C(=O)N12`, the concentration at half-maximal activity (AC50) was 1.65 µM (active).

A short description of the next experiment: CCTE_Shafer_MEA_dev_per_burst_interspike_interval: CCTE's Neural Network Formation Assay for Burst Interspike Interval, Shafer Lab (AID 2284044).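 For AC50: potency for a decrease of within-burst interspike interval below DMSO level.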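 Note: mean spike spacing inside bursts as AUC over recordings on days 5 7 9 12.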 The procedure, abridged:
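Developmental network-formation MEA in primary rat cortical cultures with exposure spanning days 0–12. Within-burst ISI is averaged per well and integrated across recording days by area under the curve, with DMSO as negative control baseline.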
For `Brc1cc(Br)c(Oc2cc(Br)c(Br)cc2Br)cc1Br`, the molecule was classed as inactive.

As for `CC(C)O`, the concentration at half-maximal activity (AC50) was 10.2 µM (active).

With `F`, the outcome was inactive.

Take `CC(=O)N[C@@H](CC(=O)O)C(=O)O`: the molecule was classed as inactive.

As to `CCCCCC=C(C)C(CC)CCO` (stereo not given), the molecule was called inactive.

As to `BrC1CC(Br)CC(Br)CC(Br)CC(Br)CC(Br)C1` (stereo not given), the half-maximal activity concentration (AC50) was 8.48 µM (active).

As for `C[C@@H]1CC[C@@H](C(C)(C)O)[C@H](O)C1`, the molecule was classed as inactive.

Consider `CC(C)c1nn(C(=O)NC(C)(C)C)c(=O)n1N`, for which the molecule was classed as inactive.

Turning to `[O]=[V]([OH])([OH])[OH]`, the result was inactive.

Take `CCc1ccccc1`: the molecule was classed as inactive.

Consider `CCCCCC(C)(CC)C(=O)NC` (stereo not given), for which the outcome was inactive.

Regarding `Cc1[nH]n(C)c(=O)c1C(=O)c1ccc(C(F)(F)F)cc1S(C)(=O)=O`, the molecule was called inactive.

Regarding `CC(CNC(=S)[S-])NC(=S)[S-].[Zn+2]` (stereo not given), the concentration at half-maximal activity (AC50) is 26.2 µM (active).

For the molecule `C[C@@H]1CCO[C@H]2Cn3cc(C(=O)NCc4ccc(F)cc4F)c(=O)c(O)c3C(=O)N12`, the AC50 is 1.8 µM (active).
